Gli-Sufu antag: antagonists of Gli-Sufu signaling | Sufu-KO-LIGHT fibroblasts, Gli luciferase reporter luminescence | AID 588413 | inhibition, % at 5 µM | 0.74% of 340,000 active;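 active = inhibition above about 55%, limit read from the data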
NCOA2 inhibitor: inhibits human steroid receptor coactivator 2; 0.17% of 370,000 active; Q15596; inhibition, % at 9 µM; HEK293 GAL4-SRC2 luciferase reporter, luminescence;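 active = inhibition above the mean inhibition of all tested compounds plus 3 SD, set per campaign, cut at about 52% in these data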
NR2F2 inh: NR2F2 (human) inhibition, primary screen | P24468 | HEK293T NGFI-A luciferase reporter, luminescence | inhibition, % at 8.6 µM | 0.7% of 370,000 active | AID 686940;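 active = inhibition above a per-plate cutoff, mean inhibition of test wells between control levels plus 3 SD, cut at about 38% in these data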;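 note: cells cotransfected with COUP-TFII expression vector driving the NGFI-A reporter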
SRC1 inh: inhibits human SRC1 coactivator; HEK293 GAL4-SRC1 luciferase reporter, luminescence; 0.12% of 360,000 active; inhibition, % at 3.6 µM; AID 588354;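 active = inhibition above the campaign mean plus 3 SD, with each screening campaign given its own cutoff, cut at about 60% in these data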
LRH-1 inv ag: suppresses constitutive activity of human LRH-1; O00482; HEK293T StAR-luciferase reporter, LRH-1 transfected, 24 h; inhibition, % at 3.6 µM; 0.13% of 360,000 active;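 active = inhibition above the mean inhibition of all tested compounds plus 3 SD, cut at about 73% in these data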
NCOA3 inh: inhibitors of human steroid receptor coactivator 3 (SRC3); AID 588352; inhibition, % at 3.6 µM; 0.17% of 360,000 active; Q9Y6Q9; HEK293 GAL4-SRC3 luciferase reporter, luminescence;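 active = inhibition above a per-campaign cutoff, the mean of all compounds plus 3 SD, cut at about 60% in these data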;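 note: higher means less SRC3-driven luciferase light from the GAL4 reporter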
Target sequence (Q9Y6Q9 whole entry, looked up, the tested form may be a part): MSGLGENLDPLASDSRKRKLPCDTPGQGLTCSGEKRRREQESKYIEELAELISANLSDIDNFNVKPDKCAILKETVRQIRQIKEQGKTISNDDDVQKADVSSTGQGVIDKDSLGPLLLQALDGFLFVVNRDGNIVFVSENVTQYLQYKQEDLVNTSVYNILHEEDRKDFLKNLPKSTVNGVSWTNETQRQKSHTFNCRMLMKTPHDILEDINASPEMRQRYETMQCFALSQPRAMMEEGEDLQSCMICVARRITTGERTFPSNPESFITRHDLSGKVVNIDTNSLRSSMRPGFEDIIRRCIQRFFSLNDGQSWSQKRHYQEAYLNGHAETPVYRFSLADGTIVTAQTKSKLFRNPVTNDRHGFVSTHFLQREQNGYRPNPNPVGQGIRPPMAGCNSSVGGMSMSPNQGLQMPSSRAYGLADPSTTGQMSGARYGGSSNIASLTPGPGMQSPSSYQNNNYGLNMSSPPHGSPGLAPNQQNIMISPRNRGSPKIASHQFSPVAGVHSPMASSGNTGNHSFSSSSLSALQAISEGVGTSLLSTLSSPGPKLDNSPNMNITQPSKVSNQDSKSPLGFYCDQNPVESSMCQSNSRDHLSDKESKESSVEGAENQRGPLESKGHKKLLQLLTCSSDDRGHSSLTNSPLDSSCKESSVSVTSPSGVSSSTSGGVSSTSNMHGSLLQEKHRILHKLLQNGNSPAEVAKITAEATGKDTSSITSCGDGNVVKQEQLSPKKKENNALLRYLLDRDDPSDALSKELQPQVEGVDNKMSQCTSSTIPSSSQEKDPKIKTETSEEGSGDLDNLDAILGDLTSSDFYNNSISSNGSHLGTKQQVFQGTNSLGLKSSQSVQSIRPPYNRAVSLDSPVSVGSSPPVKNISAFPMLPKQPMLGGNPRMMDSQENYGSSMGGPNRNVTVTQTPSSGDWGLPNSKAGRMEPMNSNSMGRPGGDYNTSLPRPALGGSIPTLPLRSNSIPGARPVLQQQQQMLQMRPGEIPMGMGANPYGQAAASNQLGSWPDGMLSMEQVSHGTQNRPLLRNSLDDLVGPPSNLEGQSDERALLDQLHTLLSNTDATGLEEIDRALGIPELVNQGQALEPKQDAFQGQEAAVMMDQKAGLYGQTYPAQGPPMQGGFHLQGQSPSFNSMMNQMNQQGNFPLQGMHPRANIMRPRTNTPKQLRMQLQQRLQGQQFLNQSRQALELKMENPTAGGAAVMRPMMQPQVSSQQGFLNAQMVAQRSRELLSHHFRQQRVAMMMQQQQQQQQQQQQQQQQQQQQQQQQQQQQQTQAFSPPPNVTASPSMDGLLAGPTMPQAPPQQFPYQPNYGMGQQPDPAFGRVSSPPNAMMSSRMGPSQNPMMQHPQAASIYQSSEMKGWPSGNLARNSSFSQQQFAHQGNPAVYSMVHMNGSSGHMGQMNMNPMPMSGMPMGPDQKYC
VP16 Luc counter: counter-screen for COUP-TFII antagonists: inhibitors of VP16; shares compounds with NR2F2 inh; HEK293 Gal4-VP16 luciferase reporter, luminescence; inhibition, % at 8.5 µM; 25% of 2,500 active; AID 687007; in the data active = inhibition above about 13%
COUP-TFII conf: COUP-TFII (NR2F2) inhibition, confirmation assay; shares compounds with NR2F2 inh; HEK293 NGFI-A luciferase reporter, luminescence; inhibition, % at 8.5 µM; 45% of 2,500 active; AID 687008;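 active = mean inhibition over three repeats above a set limit taken from the earlier primary screen, cut at about 38% in these data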
A number is an active result. Sampled rows, rich in hits. Any-hit rate of the full collection: about 1.3%.

`Nc1ncnc2c1ncn2[C@@H]1O[C@H](C(=O)N[C@@H](CCc2ccccc2)C(=O)N2CCN(CC(=O)N3CCCC3)CC2)[C@@H](O)[C@H]1O` gave NCOA2 inhibitor inactive and NR2F2 inh inactive.
For Cc1cccc(-c2cccc3c4c([nH]c23)[C@@H]2C[C@H](N(C)C(=S)Nc3ccc(C#N)cc3)[C@H]([C@H](C)O)CN2CC4)c1 the results were NCOA2 inhibitor inactive and NR2F2 inh inactive.
`CN(C)c1ccc(-c2ccnc3c2CC(C)(C(=O)NCc2ccco2)O3)cc1` (stereo unspecified) gave NCOA2 inhibitor inactive, NR2F2 inh 49, SRC1 inh inactive, LRH-1 inv ag inactive, NCOA3 inh inactive, VP16 Luc counter inactive and COUP-TFII conf inactive.
COc1ccc(Nc2nc(N3CCCC3)c3ccccc3n2)cc1 was read as Gli-Sufu antag inactive, NCOA2 inhibitor inactive, NR2F2 inh inactive, SRC1 inh inactive, LRH-1 inv ag inactive and NCOA3 inh inactive.
Screening Cc1ccccc1C(=O)N/N=C/c1ccc([N+](=O)[O-])s1 returned Gli-Sufu antag inactive, NCOA2 inhibitor inactive, NR2F2 inh 57, SRC1 inh inactive, LRH-1 inv ag inactive, NCOA3 inh inactive, VP16 Luc counter 55 and COUP-TFII conf 44.
c1ccc(CNc2ncnc3sccc23)cc1 was read as Gli-Sufu antag inactive, NCOA2 inhibitor inactive, NR2F2 inh inactive, SRC1 inh inactive, LRH-1 inv ag inactive and NCOA3 inh inactive.
CN1[C@@H](Cc2ccccc2)COc2cc(N3CCCC3)ccc2S1(=O)=O was read as NCOA2 inhibitor inactive and NR2F2 inh inactive.
Screening Cc1cc(NS(=O)(=O)c2ccc(NC(=O)Cc3ccccc3)cc2)no1 returned NCOA2 inhibitor inactive and NR2F2 inh inactive.
`Cc1ccc(OCCN2CCN(C(=O)CCC(=O)Nc3nnc(C(C)C)s3)CC2)cc1` gave Gli-Sufu antag inactive, NCOA2 inhibitor inactive, NR2F2 inh 41, SRC1 inh inactive, LRH-1 inv ag inactive, NCOA3 inh inactive, VP16 Luc counter inactive and COUP-TFII conf inactive.
`Cc1ccc(-n2c(SCC(=O)Nc3ccccc3-c3ccccc3)nnc2-c2cccnc2)cc1` gave NCOA2 inhibitor inactive and NR2F2 inh inactive.
For CCOc1ccc(CN2CCN(S(=O)(=O)c3ccc(NC(C)=O)cc3)CC2)cc1 the results were Gli-Sufu antag inactive, NCOA2 inhibitor inactive, NR2F2 inh 48, SRC1 inh inactive, LRH-1 inv ag inactive, NCOA3 inh inactive, VP16 Luc counter inactive and COUP-TFII conf inactive.
Screening CCOc1cc(C(=S)N2CCOCC2)ccc1OS(=O)(=O)c1ccc(NC(C)=O)cc1 returned Gli-Sufu antag inactive, NCOA2 inhibitor inactive, NR2F2 inh 48, SRC1 inh inactive, LRH-1 inv ag inactive, NCOA3 inh inactive, VP16 Luc counter inactive and COUP-TFII conf inactive.
Screening CC(C)(C)c1ccc(-c2cc(-c3ccccc3O)[nH]n2)cc1 returned Gli-Sufu antag inactive, NCOA2 inhibitor inactive, NR2F2 inh 37, SRC1 inh inactive, LRH-1 inv ag inactive, NCOA3 inh inactive, VP16 Luc counter inactive and COUP-TFII conf 51.
C/C(=N\NC(=O)c1ccc(Cl)c(Cl)c1)c1ccccn1 was read as Gli-Sufu antag inactive, NCOA2 inhibitor inactive, NR2F2 inh inactive, SRC1 inh inactive, LRH-1 inv ag inactive and NCOA3 inh inactive.
`Cc1ccc(CC(=O)Nc2ccncc2)cc1` gave Gli-Sufu antag inactive, NCOA2 inhibitor inactive, NR2F2 inh 55, SRC1 inh inactive, LRH-1 inv ag inactive, NCOA3 inh inactive, VP16 Luc counter inactive and COUP-TFII conf inactive.
Cc1ccc(S(=O)(=O)N2CCOCC2)cc1C(=O)Nc1ccc(N2CCCCCC2)cc1 was read as Gli-Sufu antag inactive, NCOA2 inhibitor inactive, NR2F2 inh 40, SRC1 inh inactive, LRH-1 inv ag inactive, NCOA3 inh inactive, VP16 Luc counter inactive and COUP-TFII conf inactive.
O=S(=O)(CC1NCc2cc(F)ccc21)NCc1ccc(F)cc1 (stereo unspecified) was read as NCOA2 inhibitor inactive and NR2F2 inh inactive.
Screening CC(C)C[C@H]1COc2cc(Br)ccc2S(=O)(=O)N1Cc1cn(Cc2ccc(F)cc2)nn1 returned NCOA2 inhibitor inactive and NR2F2 inh inactive.
CN(c1ccc(C(=O)Nc2ccc(S(=O)(=O)N3CCCC3)cc2)cc1)S(C)(=O)=O was read as Gli-Sufu antag inactive, NCOA2 inhibitor inactive, NR2F2 inh 47, SRC1 inh inactive, LRH-1 inv ag inactive, NCOA3 inh inactive, VP16 Luc counter inactive and COUP-TFII conf inactive.
O=C(Nc1ccc(Cc2ccncc2)cc1)c1ccc(S(=O)(=O)N2CCOCC2)cc1 was read as Gli-Sufu antag inactive, NCOA2 inhibitor inactive, NR2F2 inh 41, SRC1 inh inactive, LRH-1 inv ag inactive, NCOA3 inh inactive, VP16 Luc counter inactive and COUP-TFII conf inactive.
CCN(CC)C(=O)CC[C@H]1CC[C@]2(CCCN(C(=O)C(C)(C)C)C2)O1 was read as NCOA2 inhibitor inactive and NR2F2 inh inactive.
C#CCN1CC(N(C)CCOC(=O)c2occ3ccccc23)CS1(=O)=O (stereo unspecified) was read as NCOA2 inhibitor inactive and NR2F2 inh inactive.
`COc1ccc(-n2c(C)cc(C(=O)CCl)c2C)cc1` gave Gli-Sufu antag inactive, NCOA2 inhibitor inactive, NR2F2 inh inactive, SRC1 inh inactive, LRH-1 inv ag inactive and NCOA3 inh inactive.
Screening CCCC[C@H](CCCc1ccc(F)cc1)CCC(=O)N(c1ccccc1)c1ccccc1 returned NCOA2 inhibitor inactive and NR2F2 inh inactive.
Screening CCN(CC)S(=O)(=O)c1ccc(NC(=O)c2ccc(OCC3CCCO3)cc2)cc1 (stereo unspecified) returned Gli-Sufu antag inactive, NCOA2 inhibitor inactive, NR2F2 inh 61, SRC1 inh inactive, LRH-1 inv ag inactive, NCOA3 inh inactive, VP16 Luc counter inactive and COUP-TFII conf 49.
`CCOc1ccc2[nH]c(=O)c(CN(Cc3ccco3)C(=O)c3ccc(Br)cc3)cc2c1` gave Gli-Sufu antag inactive, NCOA2 inhibitor inactive, NR2F2 inh inactive, SRC1 inh inactive, LRH-1 inv ag inactive and NCOA3 inh inactive.
`CCN(CC)S(=O)(=O)c1cccc(C(=O)N/N=C/c2cc(OC)c(O)c(OC)c2)c1` gave Gli-Sufu antag inactive, NCOA2 inhibitor inactive, NR2F2 inh inactive, SRC1 inh inactive, LRH-1 inv ag inactive and NCOA3 inh inactive.

Screening data deposited in PubChem by several laboratories.
